Screens as filed in PubChem.
Compounds with a hit are over-represented: about 22% of the library has one in this group of screens.
CYP2C9 inh – inhibitors of human CYP2C9; P11712; CYP2C9 Supersomes, luciferin-H conversion, luminescence; inhibition, % at 5 µM; 96,000 compounds, 20% hits; AID 777;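 active = blocking of liver enzyme CYP2C9 beyond about 50% at 5 µM, limit read from the data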
Target sequence (P11712 whole entry, looked up): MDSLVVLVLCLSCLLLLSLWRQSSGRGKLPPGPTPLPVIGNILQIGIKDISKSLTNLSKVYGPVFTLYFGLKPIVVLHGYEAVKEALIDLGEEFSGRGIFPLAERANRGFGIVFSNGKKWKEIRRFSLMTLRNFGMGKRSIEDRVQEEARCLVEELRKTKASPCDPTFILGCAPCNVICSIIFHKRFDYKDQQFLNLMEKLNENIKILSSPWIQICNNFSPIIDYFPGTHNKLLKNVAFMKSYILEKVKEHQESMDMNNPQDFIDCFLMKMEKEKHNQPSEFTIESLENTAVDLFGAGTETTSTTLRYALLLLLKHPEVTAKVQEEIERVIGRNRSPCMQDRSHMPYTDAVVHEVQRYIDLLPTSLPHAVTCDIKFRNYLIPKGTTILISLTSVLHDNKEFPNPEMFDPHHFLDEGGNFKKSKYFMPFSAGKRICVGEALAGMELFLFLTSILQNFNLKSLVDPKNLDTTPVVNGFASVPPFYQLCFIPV
CYP2C19 inhib – human CYP2C19 inhibition. 96,000 compounds, 21% hits. AID 778. inhibition, % at 5 µM. CYP2C19 Supersomes, luciferin-H EGE luminescence, 30 min;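 active = CYP2C19 inhibition above a set limit at 5 µM in the primary screen, cut at about 50% in these data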;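 note: plate controls were negative control wells for no effect and 2.5 mM tranylcypromine positive control for full effect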
F-actin modifier – modifiers of cytoskeleton assembly; HUVEC TNFa F-actin phalloidin imaging, high content; inhibition, % at 2 µM; 91,000 compounds, 0.18% hits;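 active = inhibition above the batch mean plus 3 SD and confirmed as a hit by visual image inspection, cut at about 30% in these data, passing the limit was not always enough; inconclusive = above the inhibition threshold but rejected on visual inspection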
E-sel TNF inh – TNF alpha driven E-selectin expression inhibition; HUVEC TNFa-induced E-selectin immunofluorescence, high content; inhibition, % at 2 µM; 120,000 compounds, 0.71% hits; AID 1246;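 active = inhibition above the batch mean plus 3 SD, and confirmed as a hit on visual image review, cut at about 43% in these data; inconclusive = passes the inhibition cutoff but fails visual image review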;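 note: 0% = TNF-stimulated DMSO wells and 100% = unstimulated control wells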
CYP2C9 activ – CYP2C9 (human) activation | P11712 | recombinant CYP2C9, luciferin-H conversion, luminescence; stronger effect = higher value; factor 1 = untreated enzyme, 0 = blocked | activation factor at 5 µM | 96,000 compounds, 1.4% hits | AID 1024;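 active = activation factor of 2 or more for CYP2C9 at a 5 µM dose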;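 note: 0 = sulfaphenazole-blocked wells and 1 = vehicle-only wells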
CYP2C19 activ – increases human CYP2C19 enzyme activity; P33261; 96,000 tested, under 10 active; recombinant CYP2C19, luciferin-H EGE luminescence; stronger effect = higher value; 0 = fully inhibited enzyme, 1 = untreated enzyme; activation factor at 5 µM;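 active = activation factor of at least 2 at 5 µM in the primary screen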;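 note: 0 = wells with 2.5 mM tranylcypromine and 1 = vehicle-only wells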
The depositor's hits bear a star; ? = inconclusive; . = not tested or not shown.

SMILES	CYP2C9 inh	CYP2C19 inhib	F-actin modifier	E-sel TNF inh	CYP2C9 activ	CYP2C19 activ
CC(=NCCc1ccccc1)C1=C(O)CSC1=O	39	67*	4	-6	0.6	0.3
CCOC(=O)c1c(CN2CCOCC2)n(C)c2cc(Br)c(O)c(CN(C)C)c12	8	7	-22	17	0.9	0.9
CC1(C)CC(=O)C2=C(C1)OC(N)=C(C#N)C2Cc1ccccc1 (stereo not given)	79*	98*	-18	21	0.2	0
CCOC(=O)c1c(C)c(C(=O)Nc2ccc3c(c2)OCO3)c(C)n1C	-16	28	8	.	1.2	0.7
CCN(CC)c1ncnc2sc(C(=O)N3CCN(c4ccccc4)CC3)c(C)c12	62*	26	.	-25	0.4	0.7
CCS(=O)(=O)N1CCC(C(=O)NCCCOC)CC1	-6	6	-36	.	1.1	0.9
CCN(CC)c1nc2ccccc2nc1C(C#N)C(=O)NCCCOC (stereo not given)	79*	56*	1	16	0.2	0.4
CC1CN(C(=O)/C=C/c2ccc3c(c2)OCO3)CC(C)O1 (stereo not given)	-5	0	-29	.	1.1	1
Cc1noc(C)c1Cn1nc(C(=O)O)c2ccccc2c1=O	80*	36	-16	-8	0.2	0.6
CC1=C(C(=O)Nc2cccnc2)C(c2ccncc2)n2nnnc2N1 (stereo not given)	.	.	.	-17	.	.
CCC(C)NC(=O)C(Cc1ccccc1)n1cccc1 (stereo not given)	60*	62*	.	-29	0.4	0.4
CSCC[C@H](NC(=O)Nc1cccc(C(F)(F)F)c1)C(=O)O	9	-2	-20	-4	0.9	1
CCOc1cccc(/C(O)=C2/C(=O)C(=O)N(Cc3cccnc3)C2c2ccco2)c1 (stereo not given)	65*	6	-26	-41	0.3	0.9
CCC1SC(=NC(=O)c2ccc(Cl)c(Cl)c2)NC1=O (stereo not given)	58*	-3	0	-2	0.4	1
COc1ccc(C(=O)NC2CCN(C(=O)NC3CCCCC3)CC2)cc1	7	13	-21	-43	0.9	0.9
COC(=O)C1CSC(C(=O)OC)N1C(=O)Nc1ccc(Cl)cc1 (stereo not given)	12	69*	-17	2	0.9	0.3
CC(C)(C)NC(=O)C1CCN(C(=O)c2ccc(-c3ccccc3)cc2)CC1	15	-4	23	10	0.8	1
Cc1cc(Cl)ccc1N(CC(=O)N=Nc1c(O)[nH]c2ccccc12)S(C)(=O)=O	53*	76*	1	-9	0.5	0.2
CC(=O)N1CCc2cc(S(=O)(=O)NCCC(=O)Nc3cccc(C)c3)ccc21	33	6	.	7	0.7	0.9
COc1cc(C(=O)NCCOc2cc(C)cc(C)c2)c(Br)c(OC)c1OC	-8	86*	-3	-33	1.1	0.1
O=C(Oc1cccnc1)c1ccc(Cl)cc1	-13	-5	9	.	1.1	1.1
Cc1ccc(-n2c(SCC(=O)Nc3nccs3)nc3c(c2=O)SCC3)cc1	-12	-17	.	97*	1.1	1.2
O=C1CN(C(=O)CN2CCCC2)C(c2ccccc2)c2cc(Br)ccc2N1 (stereo not given)	25	30	-5	-62	0.8	0.7
Cc1occc1C(=O)Nc1cccc2ccccc12	.	.	.	-10	.	.
CC(C(=O)NC(=O)NC1CCCCC1)N1CCN(C(c2ccccc2)c2ccccc2)CC1 (stereo not given)	84*	26	13	8	0.2	0.7
SMILES	CYP2C9 inh	CYP2C19 inhib	F-actin modifier	E-sel TNF inh	CYP2C9 activ	CYP2C19 activ
Cc1ccc2c(c1)C(c1ccccc1)N(C(=O)C(C)C)CC(=O)N2 (stereo not given)	34	6	.	.	0.7	0.9
Cn1c(=O)n(Cc2ccccc2F)c(=O)c2c1nc1n2CCCN1CCc1ccccc1	17	33	36	25	0.8	0.7
O=C(CSCc1ccc(F)cc1)NCc1ccc2c(c1)OCO2	.	.	.	-15	.	.
Fc1ccc(NC(=S)NCCc2ccccc2)c(F)c1F	45	83*	-8	-24	0.6	0.2
CC1(C)NC(=O)N(CCCOc2ccc3c(c2)CCC3)C1=O	11	90*	17	-36	0.9	0.1
CSc1nnc(-c2ccccc2N=Cc2c(C)[nH]n(-c3ccccc3)c2=O)c(=O)[nH]1	32	-2	3	19	0.7	1
